We go through 15 molecules from PubChem BioAssay (NCATS).

Where “and” joins values, the source holds several entries; their conditions need not be identical. Identical values can stand only once. Inconclusive results are not listed. Values without a mark were called inactive. Calls of active or inactive are those of the source. Calls come from the whole dose curve; as a rule, active = well fitted curve in the direction sought with a large enough effect in the repeat runs; inconclusive = weak or mixed curves; inactive = no such curve, though single readings can be large; an effect the other way counts as inactive or inconclusive.
% is set by controls: 0 for no effect and ±100 for the full control effect.

The nature of one experiment: qHTS assay for small molecule antagonists of the retinoid-related orphan receptor gamma (ROR-gamma) signaling pathway - cell viability counter screen (AID 720652).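 Note: CHO reporter cells with doxycycline-induced ROR-gamma expression; compound exposure lasted 16 hr before ATP read.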 Conditions: RORgamma reporter cell line viability counter screen; series mostly up to 92.2 µM; activity change, negative = cytotoxicity: at the top concentration. The procedure, abridged:
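CHO cells carrying TET-inducible ROR and RORE-luciferase reporter, plated 5 hr, then dosed with compound plus doxycycline. After 16 hr at 37 C, viability read as intracellular ATP by CellTiter-Glo luminescence.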
For orientation: Quantitative high-throughput screening tests each substance at several concentrations.
In the case of `CCNc1nc(Cl)nc(NC(C)C)n1`, the “activity change, negative = cytotoxicity” value is 6.98%.

As to `CCOCN(C(=O)CCl)c1c(C)cccc1CC`, the “activity change, negative = cytotoxicity” value is 3.56%.

As to `O=C(O)COc1ccc(Cl)cc1Cl`, the Potency entry was “inactive”. For the molecule `COC(=O)NC(=S)Nc1ccccc1NC(=S)NC(=O)OC`, the “activity change, negative = cytotoxicity” value is 8.8%. Still for that read-out and setting: the figure for `C/C=C/c1ccc2c(c1)OCO2` is 8.27%; for `COP(=S)(OC)Oc1ccc([N+](=O)[O-])cc1` it is 10.8%. Turning to `C=CCc1ccc(OC)cc1`, the “activity change, negative = cytotoxicity” value is -0.78%.

Regarding `CNC(=O)O/N=C/C(C)(C)SC`, the “activity change, negative = cytotoxicity” value is 2.79%.

Turning to `c1ccc(N=Nc2ccccc2)cc1`, the “activity change, negative = cytotoxicity” value is 0.0157%.

On to `CCc1cccc(CC)c1N(COC)C(=O)CCl`, for which the “activity change, negative = cytotoxicity” value is -13.2%.

A further experiment can be described thus: qHTS assay for small molecule agonists of the antioxidant response element (ARE) signaling pathway measured by Nrf2-dependant transcriptional activity - cell viability counter screen (AID 720653). Conditions: ARE-bla HepG2 viability, CellTiter-Glo ATP luminescence, 16 h; active compounds read low. The procedure, abridged:
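ARE-bla HepG2 cells (2,000/well) rested 5 hrs at 37C/5% CO2, then exposed to compounds in DMSO for 16 hrs. Viability was read in the same wells as intracellular ATP by luminescence, 30 min at room temperature after reagent addition.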
In the case of `CCNc1nc(Cl)nc(NC(C)C)n1`, the max response was 5.56% and -9%. Take `ClC1=C(Cl)C2(Cl)C3C4CC(C5OC45)C3C1(Cl)C2(Cl)Cl` (stereo not given): the max response was -3.29%. In the case of `CCOCN(C(=O)CCl)c1c(C)cccc1CC`, the max response is -15.8% and -13.8%.

`ClC(Cl)=C(c1ccc(Cl)cc1)c1ccc(Cl)cc1`: the max response is 6.47% and -9.67% and -6.97%. For the molecule `ClC1=C(Cl)C2(Cl)C3C4C=CC(C4)C3C1(Cl)C2(Cl)Cl` (stereo not given), the max response is -5%.

For the molecule `O=C(O)COc1ccc(Cl)cc1Cl`, the max response was -0.488% [middle of 4 runs]. With `COC(=O)NC(=S)Nc1ccccc1NC(=S)NC(=O)OC`, the max response is -1.18% and 2.94%. As to `C/C=C/c1ccc2c(c1)OCO2`, the max response is -6.6%. As to `COP(=S)(OC)Oc1ccc([N+](=O)[O-])cc1`, the max response is 0.527% and -8.08%. For `O=S1OCC2C(CO1)C1(Cl)C(Cl)=C(Cl)C2(Cl)C1(Cl)Cl` (stereo not given), the max response is 13.3%. Consider `C=CCc1ccc(OC)cc1`, for which the max response is 2.85%.

As to `ClC1=C(Cl)C2(Cl)C3C(Cl)C=CC3C1(Cl)C2(Cl)Cl` (stereo not given), the max response is -10.5%. Consider `CNC(=O)O/N=C/C(C)(C)SC`, for which the max response was 2.17% and 5.56%. As to `c1ccc(N=Nc2ccccc2)cc1`, the max response is -6.06% and -16.5%. Same read-out and setting: the figure for `CCc1cccc(CC)c1N(COC)C(=O)CCl` is 6.28% and -3.56%.
